# Screens: PubChem, several laboratories
# Shown are actives, neighbours in structure and some others; about 4% of the full set was active somewhere.
# Mdm2 MdmX PPI = human Mdm2/MdmX binding inhibition; inhibition, % at 8 µM; SaOS-2 split-luciferase Mdm2/MdmX complementation, luminescence; actives 3% (n = 330,000); AID 485346; O15151+Q00987;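 active = inhibition of at least 50% at 8 µM in the primary screen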
# Target sequence (O15151 whole entry, looked up): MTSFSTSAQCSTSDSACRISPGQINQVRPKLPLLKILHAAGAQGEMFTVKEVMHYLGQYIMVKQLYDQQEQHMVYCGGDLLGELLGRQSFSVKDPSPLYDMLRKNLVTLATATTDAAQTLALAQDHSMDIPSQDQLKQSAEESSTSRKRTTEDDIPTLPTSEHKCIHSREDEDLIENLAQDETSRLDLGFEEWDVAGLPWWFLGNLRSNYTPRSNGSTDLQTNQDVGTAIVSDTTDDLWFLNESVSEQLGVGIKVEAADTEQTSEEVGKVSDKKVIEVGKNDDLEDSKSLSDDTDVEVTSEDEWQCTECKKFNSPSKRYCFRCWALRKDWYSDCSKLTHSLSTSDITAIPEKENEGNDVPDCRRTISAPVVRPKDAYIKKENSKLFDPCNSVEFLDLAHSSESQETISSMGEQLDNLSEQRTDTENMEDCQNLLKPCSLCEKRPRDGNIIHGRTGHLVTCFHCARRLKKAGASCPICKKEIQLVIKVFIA
# Target sequence (Q00987 whole entry, looked up): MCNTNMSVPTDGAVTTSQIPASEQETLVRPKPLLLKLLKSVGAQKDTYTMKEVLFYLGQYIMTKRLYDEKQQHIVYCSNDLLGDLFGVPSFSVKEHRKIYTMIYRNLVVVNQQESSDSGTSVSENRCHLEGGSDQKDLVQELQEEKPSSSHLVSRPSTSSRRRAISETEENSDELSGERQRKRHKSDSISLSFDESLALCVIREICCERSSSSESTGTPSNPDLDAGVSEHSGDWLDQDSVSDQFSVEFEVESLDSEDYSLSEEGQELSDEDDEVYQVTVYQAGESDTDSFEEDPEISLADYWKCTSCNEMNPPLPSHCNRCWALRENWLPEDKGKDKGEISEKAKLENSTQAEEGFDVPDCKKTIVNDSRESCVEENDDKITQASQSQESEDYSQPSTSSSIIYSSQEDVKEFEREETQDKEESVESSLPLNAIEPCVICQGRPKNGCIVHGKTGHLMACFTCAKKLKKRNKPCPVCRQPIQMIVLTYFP
# Shn3 inh set2 = inhibitors of Schnurri-3 3'UTR reporter in osteoblasts. Clone20 osteoblast Shn3 3'UTR firefly luciferase, 24 h. inhibition, % at 12.5 µM. actives 0.52% (n = 360,000). AID 588674;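 active = mean inhibition of at least 75% with every replicate also reaching 75%; inconclusive = mean inhibition at least 75% but some replicate below; inactive = mean inhibition below 75%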;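 also: 0% = median of neutral control wells and 100% = pilot-screen positive control compound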
# Gli-Sufu block = blocks Gli-Sufu signaling in a luciferase reporter; Sufu-KO-LIGHT fibroblasts, Gli luciferase reporter luminescence; inhibition, % at 5 µM; actives 0.74% (n = 340,000);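 active = inhibition above about 55%, limit read from the data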;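 also: 0% = DMSO-treated cells and 100% = wells with medium but no cells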
# Beta cell apopt = beta cell apoptosis inhibition; INS-1E cytokine-induced death, ATP luminescence, 48 h; percent of positive-control rescue, neutral wells zero; protection from apoptosis, % (no concentration beside the values); actives 0.8% (n = 300,000);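 active = Every replicate reaches about 75%, or at least half do and their mean reaches it too, limit read from the data; inconclusive = At least half of replicates reach the limit but their mean does not; inactive = Under half of replicates reach the limit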;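 also: 0% = cytokine-treated negative control wells and 100% = positive control rescue; higher means more ATP so stronger rescue from cytokine killing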
# CSC inhib = blocks cancer stem cells; cancer stem cell-like cells viability, luminescence; inhibition, % at 7.5 µM; actives 1.1% (n = 300,000); AID 2717; in the data active = inhibition above about 75%; inconclusive = no clear call, values can overlap the other calls; tested in HMLE shEcad cells
# PAX8 reporter = PAX8 transcriptional activity inhibition | AID 652154 | inhibition, % at 12.6 µM | RMG-I TPO-luciferase reporter, SteadyGlo, 24 h | actives 1.2% (n = 360,000);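 active = mean replicate inhibition at least 60% with every replicate also reaching 60%; inconclusive = only one of the two criteria is met; inactive = mean below 60% and not all replicates reaching 60%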;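 also: luciferase light reporting Pax8 driven TPO promoter activity; plate controls were median of neutral control wells for no effect and mitoxantrone controls for full effect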
# The depositor's hits bear a star; ? = inconclusive; . = no result shown.
SMILES,Mdm2 MdmX PPI,Shn3 inh set2,Gli-Sufu block,Beta cell apopt,CSC inhib,PAX8 reporter
C[C@@H]1CCCCO[C@H](CN(C)Cc2ccc(Cl)c(Cl)c2)[C@H](C)CN([C@@H](C)CO)C(=O)c2cc(NC(=O)Nc3ccccc3)ccc2O1,.,.,.,.,.,82*
C[C@@H]1CN([C@H](C)CO)C(=O)c2cc(NC(=O)Nc3ccc(C(F)(F)F)cc3)ccc2O[C@@H](C)CCCCO[C@@H]1CN(C)Cc1ccccc1,.,.,.,.,.,109*
C[C@@H]1CCCCO[C@H](CN(C)S(C)(=O)=O)[C@@H](C)CN([C@H](C)CO)C(=O)c2cc(NS(C)(=O)=O)ccc2O1,.,.,.,.,.,-8
COc1ccc(-c2sc3ccccc3c2/C=C/c2ccncc2)cc1,4,0,-14,-8,102*,1
C[C@@H]1CN([C@@H](C)CO)C(=O)c2cc(C#CC3CCCC3)cnc2O[C@H]1CN(C)C(=O)c1ccncc1,.,.,.,.,.,31
COC(=O)C(=NNc1c(C)n(C)n(-c2ccccc2)c1=O)C(=O)OC,-27,-15,-7,-1,-14,16
CCCC1(c2ccccc2)NC(=O)N(CC(=O)Nc2cc(C)ccc2OC)C1=O (stereo not drawn),-38,-4,-8,93*,-19,-5
O=C(Nc1ccc(N2CCN(C(=O)c3ccco3)CC2)cc1)c1ccc2c(c1)OCO2,10,28,4,1,-9,16
O=C1NN(c2cccc(Br)c2)C(=O)/C1=C\c1ccccc1,13,-1,21,-17,109*,-4
O=C1NC[C@H](c2ccccc2)OC(=O)[C@H](Cc2ccc(F)cc2)CC/C=C/C[C@@H]1CC(=O)N(CCO)Cc1ccccc1,41,28,7,-1,.,26
CC1CN(c2ncnc3c2oc2ccccc23)CC(C)O1 (stereo not drawn),-39,-14,47,-3,4,.
C[C@@H]1CN([C@H](C)CO)C(=O)c2cc(NS(=O)(=O)c3ccc(F)cc3)ccc2O[C@@H](C)CCCCO[C@H]1CN(C)Cc1ccc(Cl)c(Cl)c1,.,.,.,.,.,69*
C[C@@H]1CN([C@H](C)CO)C(=O)Cc2cc(NC(=O)Nc3ccc(F)cc3)ccc2O[C@@H]1CN(C)Cc1ccc(Cl)c(Cl)c1,.,.,.,.,.,109*
CCOC(=O)c1c(-c2ccc(Cl)cc2)csc1NC(=O)CNCc1ccco1,-7,9,-3,2,77*,13
CC(C)C[C@H]1CN=C(Nc2ccccc2)N1CCC(C)c1ccccc1 (stereo partly drawn),44,-13,-5,103*,18,-16
O=C(NCCCn1ccnc1)c1ccc(N2CCCCCC2)c([N+](=O)[O-])c1,5,12,20,95*,60,-5
CCCCc1oc2ccccc2c1C(=O)c1cc(I)c(OCCN(CC)CC)c(I)c1,42,0,0,4,89*,7
Oc1cc(Nc2ccncc2)cc2cccnc12,38,8,1,-2,.,-4
CC(C)[C@H](NC(=O)OC(C)(C)C)c1nnc(S(=O)(=O)Cc2c(F)cccc2Cl)o1,30,95*,1,7,44,.
O=C(NCC[C@H]1CC[C@@H](NC(=O)C2CCCCC2)[C@@H](CO)O1)c1cc(Cl)cc(Cl)c1,.,.,.,.,.,1
Cc1cccc(NC(=O)c2nc[nH]c2C(=O)NCCCCCNC(=O)OC(C)(C)C)c1,32,26,11,12,4,7
C[C@H]1CCCCO[C@H](CN(C)C(=O)Nc2cccc3ccccc23)[C@@H](C)CN([C@@H](C)CO)C(=O)c2cc(NC(=O)NC3CCCCC3)ccc2O1,.,.,.,.,.,67*
Cc1sc(NC(=O)/C=C/c2ccc3c(c2)OCO3)nc1-c1ccccc1,33,48,16,15,108*,0
C[C@@H]1CCCCO[C@@H](CN(C)Cc2ccc(Cl)c(Cl)c2)[C@H](C)CN([C@H](C)CO)C(=O)c2cc(NC(=O)Nc3ccccc3)ccc2O1,.,.,.,.,.,90*
O=C1O[C@H](c2ccccc2)[C@H](c2ccccc2)N2[C@H]1[C@@H](C(=O)NC[C@H](O)c1ccccc1)[C@]1(C(=O)Nc3ccc(C#CCCO)cc31)[C@H]2c1ccc(OCCO)cc1,.,.,.,.,.,-8
CCOc1ccc(N(CC(=O)Nc2ccc(C)c(C)c2)S(=O)(=O)c2c(C)noc2C)cc1,4,61,12,.,11,17
CCNC(=O)C[C@H]1C=C[C@H](NC(=O)C2CC2)[C@H](CO)O1,.,.,.,.,.,-4
COc1ccc2c3c(n(C)c2c1)[C@H](CO)NCC31CCN(Cc2cc(-c3ccccc3)on2)CC1,.,.,.,.,.,82*
CC(C)NC(=O)N1[C@@H]2CN(C(=O)C3CCC3)c3ccccc3[C@@H]2[C@@H]1CO,.,.,.,.,.,-3
